# Laboratory results from ChEMBL document CHEMBL3988442, “University of Dundee, Small-Polar-MMV Screening Library” (2021).
# Experiments:
# [1] = molecular target: T1, Aspartate--tRNA(Asp/Asn) ligase (Mycobacterium tuberculosis (strain ATCC 25618 / H37Rv)) (UniProt P9WFW3); experiment: Assay for Asp RNA synthetase-1 from Mycobacterium tuberculosis; type: functional; design: scale not given: direction of the effect not stated beside the values; settings: 30 µM; further: in the data most compounds retested in dose-response had high values
# T1 sequence (whole entry): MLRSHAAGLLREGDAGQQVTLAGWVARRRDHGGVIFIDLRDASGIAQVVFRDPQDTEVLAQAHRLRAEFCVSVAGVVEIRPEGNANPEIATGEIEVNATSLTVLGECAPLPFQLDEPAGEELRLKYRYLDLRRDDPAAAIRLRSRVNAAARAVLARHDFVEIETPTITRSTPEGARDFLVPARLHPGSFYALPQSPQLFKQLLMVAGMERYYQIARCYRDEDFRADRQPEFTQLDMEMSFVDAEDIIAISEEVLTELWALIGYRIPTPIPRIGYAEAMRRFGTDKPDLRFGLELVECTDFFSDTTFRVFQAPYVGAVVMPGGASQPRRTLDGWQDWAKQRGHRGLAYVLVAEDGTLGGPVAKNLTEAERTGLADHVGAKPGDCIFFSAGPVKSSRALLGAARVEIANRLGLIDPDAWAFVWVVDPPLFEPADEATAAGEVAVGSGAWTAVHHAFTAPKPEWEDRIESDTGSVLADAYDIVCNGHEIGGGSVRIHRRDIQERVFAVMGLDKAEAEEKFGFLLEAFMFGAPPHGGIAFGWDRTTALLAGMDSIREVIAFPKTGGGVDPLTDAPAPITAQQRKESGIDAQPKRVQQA
# [2] = molecular target: Shiga toxin 2 (Escherichia coli O157:H7) (UniProt P09385+P09386); experiment: E. coli 0.157:H7 Shiga Toxin SOP - stx2 screening assay; type: functional; design: scale not given: direction of the effect not stated beside the values; settings: 30 µM
SMILES,Percent Effect [1] [%],Percent Effect [2] [%]
CCCN1CCC(NC(=O)c2ccc(F)cc2I)CC1,-6.77,2.29
COc1ncccc1CNC(=O)c1cccnc1O,-1.39,-17.1
Cn1cc(CN2CCC3(CC(=O)N(c4ccc5c(c4)OCO5)C3)C2)cn1 (stereo unspecified),2.85,-15.8
O=S(=O)(c1ccccc1)N1CCC2(CCCN2CC2CCCC2)C1 (stereo unspecified),-2.77,9.27
Cc1cn(-c2ccccc2)nc1NS(=O)(=O)c1cccc(C(=O)O)c1,2.62,-5.83
CN1CCC(c2cccc(Cc3ccc(F)cc3)n2)CC1,-0.194,-29.1
Cn1cccc1CN1CCC2(CCCN(C(=O)Cc3cccnc3)C2)C1 (stereo unspecified),4.47,-14.5
O=C(Nc1cc(F)ccc1OCC1CCCO1)c1ccc(O)nc1 (stereo unspecified),5.1,33.8
CSc1nccn1-c1cccc(C(=O)NCC2CC2)c1,4.07,32
CC(C)CN1C[C@H]2CCN(c3ncccn3)CC[C@H]2S1(=O)=O,2.71,-33
COc1cccc2c1ccn2CC(=O)N[C@@H](CCSC)C(=O)O,6.16,-11.2
CN(C)C(=O)[C@H]1C[C@@H]2CCN(C3CCOCC3)C[C@H]2O1,-3.87,-13.4
Cc1nn(C)c(C)c1C1CCCN1Cc1nc(C2CC2)no1 (stereo unspecified),-10.2,-15.8
Cn1ncc2c(=O)[nH]c(CN(Cc3ccco3)C3CCCC3)nc21,-7.5,-31.6
c1csc(N2CCCN(Cc3nc(C4CC4)no3)CC2)n1,-1.91,12.8
O=C(NCCNc1cnccn1)N1CCCC1,-2.84,2.11
COc1cccc(C(=O)Nc2cc(CC(C)C)nn2C)c1,-7.31,12
Cc1nc(C2CCCN(C(=O)C(C)(C)n3cc(Cl)cn3)C2)no1 (stereo unspecified),-5.75,-14.3
Cn1ncc2c(=O)[nH]c(CN3CCCC3Cc3ccccc3)nc21 (stereo unspecified),2.98,35.6
Cc1ncccc1CNCC1CCN(CC(O)c2ccccc2)CC1 (stereo unspecified),0.218,-34.9

SMILES,Percent Effect [1] [%],Percent Effect [2] [%]
Cc1cc(C)cc(NS(=O)(=O)c2cc3c(c(C(=O)O)c2)OCCO3)c1,3.19,-24.3
COC(=O)c1sccc1S(=O)(=O)N1CCC(Oc2cccnn2)CC1,-2.42,-7.45
COCC1CN(Cc2ccc(OC)cc2)Cc2nn(C)cc21 (stereo unspecified),14.5,-22.6
CC(NC1(CNC(=O)C(C)(C)C#N)CCOCC1)c1ccccc1 (stereo unspecified),-6.25,-10.5
CCOc1ccc(Cl)c(C(=O)N2CCN(C(=O)c3ccoc3C)CC2)n1,-4.19,-1.17
Cc1ccc(-c2nc(CCNC(=O)NC3CCN(C)CC3)co2)cc1,-3.19,3.52
Cc1cc(=O)n(CC(=O)NCC2CCCO2)c(-c2cccc(Cl)c2)n1 (stereo unspecified),8.05,-13.2
CCC(CNC(=O)c1ccc(Br)o1)N1CCc2ccccc2C1 (stereo unspecified),1.73,8.06
CC(=O)N(Cc1ncc(C)o1)C1CCN(Cc2ccncc2Cl)C1 (stereo unspecified),2.91,16
CN(C)C(=O)Cc1nc(CN2CCn3c(nnc3C3CC3)C2)cs1,-1.22,10.2
COc1c(CNCc2cccc(CS(C)(=O)=O)c2)c(C)nn1C,1.7,20.4
COc1ccc(S(=O)(=O)N2CCC(S(C)(=O)=O)CC2)cc1C,1.12,-1.05
CC(NCc1ccc(Cl)o1)c1nnc2n1CCCC2 (stereo unspecified),-3.67,-31
COCCO[C@@H]1CCN(C(=O)c2ccc(C)o2)[C@@H]1Cc1cccnc1,-0.436,-14.3
COCCCNC(=O)CCn1nc(C)c2ccccc21,-2.88,-11.5
Cc1ccc(NC(=O)C(C)N2CCCN(c3nccs3)CC2)c(C)c1 (stereo unspecified),-4.7,-49.5
c1cc(OCc2ccc3c(c2)OCCO3)ccc1CNC1CC1,-1.05,-54.3
Cc1nc(CCNC(=O)NCc2ccc(N(C)C)nc2)cs1,-1.75,6.63
CC(C)c1nc(C2CCCN(C(=O)CCn3ccnc3)C2)no1 (stereo unspecified),5.96,3.56
COc1ccc(CNC(=O)NCC2CCOC2)c(C(F)(F)F)c1 (stereo unspecified),-4.04,-3.72

SMILES,Percent Effect [1] [%],Percent Effect [2] [%]
O=C1CC(c2ccncc2)C2(CCN(CCO)CC2)N1 (stereo unspecified),-1.48,-4.07
CNC(=O)c1cc2c(nc1NCC1CC1)CCN(c1ccncn1)CC2,-4.09,-30.7
Cn1ncc2c(=O)[nH]c(CN3CCCC3CC3CCCCC3)nc21 (stereo unspecified),-3.06,22.5
CCOC(=O)N1CCN(C(=O)c2sc(-c3ccccc3F)nc2C)CC1,3.76,-8.58
CCC1CN(CC(=O)N2CCC2)CCN1CCOC (stereo unspecified),7.2,9.62
Cc1ccc(C(=O)N2CCN(Cc3nc(C(C)C)no3)CC2)c(=O)[nH]1,2.27,26.1
Cc1cnc(CN(C)C2CCN(CCc3ccccn3)CC2)cn1,4.34,10.4
CC(O)CN1CCC(CNCc2cccc(Br)c2)CC1 (stereo unspecified),-1.97,18.9
CC(C)Nc1ncnc2c1CCN(C(=O)c1ccncc1F)CC2,-1.6,-6.39
CN(C)C(=O)c1nc2c(s1)CCN(C(=O)c1ccc(Cl)cc1)CC2,2.36,-16.7
CNC(=O)NC(=O)CN1CCC(c2cccc(F)c2)C1 (stereo unspecified),-0.433,19.2
c1cc(CNCc2ccc3c(c2)CCO3)cc(N2CCOCC2)n1,-4.98,-32.6
Cc1ccc(OCC(=O)NS(=O)(=O)c2c(C)noc2C)cc1C,-4.32,-54.6
CN(C)C(=O)CN1CCCCC1c1nc(N)ncc1-c1cccc(F)c1 (stereo unspecified),-1.78,-2.08
Cc1noc(C)c1CNCC1CCN(CC(O)c2ccccc2)CC1 (stereo unspecified),-1.06,-21.8
NCC1CN(c2nc(-c3ccccc3)nc3c2CCNCC3)CCO1 (stereo unspecified),-0.798,-22.2
CN1CCN(C(=O)CC2CCN(CCc3ccccn3)CC2)CC1,-2.94,8.24
Cc1ccc(C(CNC(=O)NCc2cc[nH]n2)N2CCOCC2)o1 (stereo unspecified),0.256,-34.1
